These results are taken from the emibetuzumab library of Makowski et al. (2022).

Some of the results follow. The true hit rate is not given.

First the molecules themselves.
B1: VH:VL chains; a variant is named by its letters at X, in order (parent)
chain 1: QVQLVQSGAEVKKPGASVKVSCKASGYTFTDYXMHWVRQAPGQGLEWMGXVNPNXXXTTYNQKFEGRVTMTTDTSTSTAYMELRSLRSDDTAVYYCARXNXLDXWGQGTTVTVSS
chain 2: DIQMTQSPSSLSASVGDRVTITCSVSSSVSSIYLHWYQQKPGKAPKLLIYSTSNLASGVPSRFSGSGSGTDFTLTISSLQPEDFATYYCQVYSGYPLTFGGGTKVEIK

In this assay the parent is B1. Nature of the assay: yeast display scFab, FACS + sequencing. Conditions: with MET. In a few lines:
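For FACS, yeast displaying a heavy-chain CDR mutant scFab library were labelled with 1 nM HGFR-Fc and anti-Myc (PBSB, 1% milk, 3 h, room temperature), and the top 50% antigen-positive cells were gated. Input and round-3 sorted populations were deep sequenced in two replicates. The binding call was positive for sequences occurring in both antigen-positive samples and negative for sequences occurring only in input.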
As for VETEGDWD, the antigen binding call was “no binding”.

For the variant VRAETDVY, the antigen binding call was “no binding”. In the case of YRRGSSLV, the antigen binding call was “binds”.

Take DAEGDAGD: the antigen binding call is listed as “no binding”. Then VGGRGDGS, with “no binding”; and VKGRGAGS, with “binds”. The entry for VKGGSFGS is “no binding”. Turning to VKGRGSGS, the antigen binding call is given as “binds”.

With VKGRASAS, the antigen binding call is reported as “no binding”. Then VTEGGDVA, with “no binding”; and YTTGGDWA, with “no binding”. Then DATGGSVD, with “no binding”. Then DTGGDDGF, with “no binding”; and YARADDAS, with “no binding”.

As for VETGGAVA, the antigen binding call is on record as “no binding”. The entry for VEGEDAAA is “no binding”; for VETGGAAA it is “no binding”. With VRRGGSAA, the antigen binding call is on record as “binds”. Then VRTGGAAA, with “binds”; and VRRGGAAA, with “binds”.

Turning to VEGGGDWA, the antigen binding call is listed as “no binding”. Then VEGAASWF, with “no binding”; and YRKGSASD, with “binds”; and YRKGAASD, with “binds”. The entry for SRKGAASD is “no binding”; for VRAGDALV it is “no binding”. The entry for YTAGSALV is “no binding”; for VEAGDALV it is “no binding”. As to YRAKSALV, the antigen binding call is “binds”. Then VRARGALV, with “binds”; and YRARGALV, with “binds”; and VGGTGDVF, with “no binding”. Then DGGADVGA, with “no binding”; and DKGTDVGA, with “no binding”; and FRRGGSGS, with “binds”. Then FRRGSSGS, with “binds”; and FRRGGSGV, with “binds”; and FARGASGV, with “no binding”. For the variant FRRGSSGD, the antigen binding call is “binds”. On to DAGAAAGD, for which the antigen binding call is on record as “no binding”. For the variant DKREADVA, the antigen binding call was “no binding”. For the variant VKRGSSAA, the antigen binding call is recorded as “binds”.

FKKGSFGA: the antigen binding call is “no binding”.

Consider FKGEDAVA, for which the antigen binding call is on record as “no binding”.

On to FKKGSAVA, for which the antigen binding call was “binds”.

Regarding FEEEGSAA, the antigen binding call is “no binding”. The entry for FKGEGDAA is “no binding”; for FRAGGSAA it is “binds”. Then FKKGSSAA, with “binds”.

Turning to ATTKSDAA, the antigen binding call is listed as “no binding”.

As for SREAADWV, the antigen binding call was “no binding”. For DAGGGDVA, the antigen binding call is listed as “no binding”. Regarding DARENAGY, the antigen binding call is recorded as “no binding”.

As for DEGTGALA, the antigen binding call is listed as “no binding”. The entry for FRRGDSAA is “binds”; for FRRGSSAA it is “binds”. Then FKRKNSAA, with “no binding”. Then FGRGSSWA, with “no binding”; and FRRGGSAA, with “binds”; and FKRGSSAA, with “binds”. As to DGERTAGV, the antigen binding call is reported as “no binding”. Then VREEGDGA, with “no binding”; and VTTGGDGV, with “no binding”. The entry for YRAGGDWY is “binds”.

Turning to YRARGAWY, the antigen binding call is reported as “binds”. Then YRAGGYWY, with “binds”; and YTAGSDWY, with “no binding”. As for DRAGDDWY, the antigen binding call is listed as “no binding”. The entry for YRAGGAWY is “binds”; for DGGTSYSV it is “no binding”. Then SKEAGYSV, with “no binding”. Then VTGEDDAV, with “no binding”. Regarding ATGANSLD, the antigen binding call is on record as “no binding”. The entry for YEKGGDVY is “no binding”. Then YRAKGAWY, with “binds”. The entry for YRKGGAWY is “binds”. Regarding DGGTNDVD, the antigen binding call was “no binding”. With DTKAASWV, the antigen binding call is “no binding”. For YKKGSSLF, the antigen binding call is on record as “binds”.

With VKGRADSF, the antigen binding call is reported as “no binding”.

As for VKKESSGF, the antigen binding call is given as “no binding”. On to YKERGDVF, for which the antigen binding call is on record as “no binding”. Then VKKGSSLF, with “binds”; and YRKEAAWV, with “binds”.

For the variant YRTADDWV, the antigen binding call is given as “no binding”.

Take YRKGGAWV: the antigen binding call is “binds”. Take SAEGGSSA: the antigen binding call is “no binding”.

Consider FGAKTASF, for which the antigen binding call is “no binding”.

As for YRAGDDVA, the antigen binding call is given as “binds”. On to YAAGGDVA, for which the antigen binding call is recorded as “no binding”. The entry for YRGGSDVA is “binds”; for YRAAGDVA it is “binds”; for YTAGSDVA it is “no binding”. VRGGSDVA: the antigen binding call is recorded as “no binding”. Regarding VRAGDDVA, the antigen binding call is recorded as “no binding”. Then DRGRSDVA, with “no binding”; and YRAETDVA, with “no binding”. The entry for DAGGGAAV is “no binding”; for AGGGNDWV it is “no binding”; for VAAKNDGA it is “no binding”. Then VAKENAVA, with “no binding”; and YRKGSSGF, with “binds”; and YRKGSSLF, with “binds”. Turning to YGKGTSGF, the antigen binding call is listed as “no binding”.

For YRGGASWV, the antigen binding call is recorded as “binds”. Consider YTRGASWV, for which the antigen binding call was “no binding”. Then YRGASSWV, with “binds”; and YTKAASWV, with “no binding”; and YETTDSWV, with “no binding”. As for YAEATDLY, the antigen binding call is recorded as “no binding”. The entry for VTEGDSGV is “no binding”; for VTTGSASF it is “no binding”. Regarding DTEEGDWV, the antigen binding call is given as “no binding”. The entry for DRRGDASD is “no binding”; for YRGEGASD it is “binds”. Then YTGTSASD, with “no binding”; and YRRGDASD, with “binds”; and YRRGSASD, with “binds”. The entry for YRRGSAVD is “binds”. For the variant YTAAADLV, the antigen binding call was “no binding”. Then YETEGDVF, with “no binding”; and YRRGGASD, with “binds”; and DAGGGAVY, with “no binding”. The entry for YRGKGALA is “binds”; for YRKKGDLA it is “no binding”. The entry for YRKGAALA is “binds”. For YRGRSALA, the antigen binding call is on record as “binds”. Take YRGKGSLA: the antigen binding call is recorded as “binds”. Take YTGRAALA: the antigen binding call is “no binding”. Then VTGTGDGV, with “no binding”.

Regarding AETKGAVA, the antigen binding call is given as “no binding”.

On to DGGENAGD, for which the antigen binding call is on record as “no binding”. Then VAGGDAVV, with “no binding”; and YRGKSALA, with “binds”; and FRGGGAVS, with “binds”. The entry for FAAGGAWA is “no binding”; for FAGGGFAV it is “no binding”.

For the variant FREGGAVS, the antigen binding call is on record as “no binding”. Then FAGGSFAS, with “binds”. Then FAGTSVGS, with “no binding”; and FAAGSSGS, with “no binding”. The entry for FAAGGAAS is “binds”; for FRGGGSVS it is “binds”.

On to DTERDDAV, for which the antigen binding call was “no binding”. The entry for DGGTGDVF is “no binding”; for FAGGGAGS it is “binds”. As to FAGGGASD, the antigen binding call is recorded as “no binding”. Then FAGGGAGA, with “no binding”; and YTEEGDWV, with “no binding”. The entry for SAAGGDVA chain 1 L45S is “no binding”; for YRKGSALD it is “binds”; for YRKGTAGD it is “binds”.

As for YRRANFLD, the antigen binding call is “no binding”. As for YEGGGDGD, the antigen binding call was “no binding”. As to YEKGGAGD, the antigen binding call is recorded as “binds”. Regarding YEKGGDVD, the antigen binding call is “no binding”. Then YRKGSAGD, with “binds”. The entry for YAGEGDGA is “no binding”; for VTTADDWV it is “no binding”. Then SKEGGVGV, with “no binding”. On to YKGRGVGV, for which the antigen binding call is listed as “binds”.

On to YKGKGVGV, for which the antigen binding call is given as “binds”.

Consider DKGRSVGV, for which the antigen binding call is on record as “no binding”. With YRGKGVGV, the antigen binding call is listed as “no binding”.

For YKGRGVVV, the antigen binding call is on record as “binds”. With YKERDVGV, the antigen binding call is given as “no binding”.

With AARADDGS, the antigen binding call is “no binding”.

As to SAAGGDGV chain 1 L45S, the antigen binding call is “no binding”. Then FGRGGVGD, with “no binding”. Then FTEEGAGD, with “no binding”. Then FRRGGAGD, with “binds”; and FTETGAGD, with “no binding”.

With FRRGGSVD, the antigen binding call was “binds”. FRERGAGY: the antigen binding call was “no binding”. The entry for FRRGGAVD is “binds”. Then FRERGAGD, with “binds”; and VATGDFGV, with “no binding”. On to YKAGGALY, for which the antigen binding call is “binds”. The entry for YETETALY is “no binding”; for VKTGGDVY it is “no binding”; for YKTGGALY it is “binds”. SKGENALY: the antigen binding call is “no binding”.

As to YKKTGDLY, the antigen binding call was “no binding”. The entry for AARADDAV is “no binding”.

FATGGSGD: the antigen binding call is “no binding”. Then YRTGGSGD, with “binds”; and YRTGGAWD, with “binds”; and YRTGDSGD, with “binds”. The entry for YRTGGAGD is “binds”; for SETGGAGD it is “no binding”; for DATGGAGD it is “no binding”. The entry for DREEGSGD is “no binding”; for FTRTNFLS it is “no binding”; for VKEKGDVA it is “no binding”. As to YKARGSAA, the antigen binding call is “binds”.

On to YAARGSAA, for which the antigen binding call is recorded as “no binding”.

For YRGRSSAA, the antigen binding call is listed as “binds”. The entry for YTRAGSAA is “no binding”. Then YRAKGSAA, with “binds”. The entry for YKRRGSAA is “binds”.

As for DAKTDDGV, the antigen binding call was “no binding”.

Turning to DKEGGDGY, the antigen binding call is recorded as “no binding”. The entry for YGAAGSAA is “binds”.

Take YRARSSAA: the antigen binding call was “binds”. Turning to YTKRGSAA, the antigen binding call is “no binding”.

With YGGGGVAA, the antigen binding call is “no binding”. Then YGATSSLA, with “no binding”; and AREKGSAA, with “no binding”. The entry for YREKGSAA is “binds”; for YTGRGSAA it is “binds”; for AAEGGYAV it is “no binding”.
